Screening data as filed in PubChem BioAssay.
Yp Topo-I inh – blocks Yersinia pestis topoisomerase I activity; Y. pestis Topo-I cleavage product accumulation, plate reader; activity, % at 10 µM; actives 0.064% (n = 360,000); AID 504884; in the data active = activity above about 50%, passing the limit was not always enough; inconclusive = no clear call, values can overlap the other calls
BioA inh – BioA (M. tuberculosis) enzyme inhibition; purified M. tuberculosis BioA enzyme, plate reader; actives 0.096% (n = 360,000); inhibition, % at 9.99 µM; in the data active = inhibition above about 40%; inconclusive = no clear call, values can overlap the other calls
BH1578 lux ind – induces V. cholerae light production without autoinducers; V. cholerae BH1578 lux reporter, luminescence, 6 h; activation, % at 18.7 µM; actives 0.16% (n = 350,000); AID 588436; in the data active = activation mostly above about 9.7%, no sharp cut-off; inconclusive = no clear call, values can overlap the other calls; inactive = mostly below about 3.7%
FadD28 binding – blocks FadD28 binding to the bisubstrate probe; inhibition, % at 12.5 µM; fluorescence polarization; AID 588549; actives 0.22% (n = 360,000); in the data active = inhibition above about 8.5%, passing the limit was not always enough; inconclusive = no clear call, values can overlap the other calls
TcdB GH inh – blocks C. difficile toxin B glycohydrolase activity; actives 0.24% (n = 350,000); inhibition, % at 9.99 µM; P18177; TcdB glycohydrolase enzymatic assay, plate reader; in the data active = inhibition above about 10%
Target sequence (P18177 whole entry, looked up): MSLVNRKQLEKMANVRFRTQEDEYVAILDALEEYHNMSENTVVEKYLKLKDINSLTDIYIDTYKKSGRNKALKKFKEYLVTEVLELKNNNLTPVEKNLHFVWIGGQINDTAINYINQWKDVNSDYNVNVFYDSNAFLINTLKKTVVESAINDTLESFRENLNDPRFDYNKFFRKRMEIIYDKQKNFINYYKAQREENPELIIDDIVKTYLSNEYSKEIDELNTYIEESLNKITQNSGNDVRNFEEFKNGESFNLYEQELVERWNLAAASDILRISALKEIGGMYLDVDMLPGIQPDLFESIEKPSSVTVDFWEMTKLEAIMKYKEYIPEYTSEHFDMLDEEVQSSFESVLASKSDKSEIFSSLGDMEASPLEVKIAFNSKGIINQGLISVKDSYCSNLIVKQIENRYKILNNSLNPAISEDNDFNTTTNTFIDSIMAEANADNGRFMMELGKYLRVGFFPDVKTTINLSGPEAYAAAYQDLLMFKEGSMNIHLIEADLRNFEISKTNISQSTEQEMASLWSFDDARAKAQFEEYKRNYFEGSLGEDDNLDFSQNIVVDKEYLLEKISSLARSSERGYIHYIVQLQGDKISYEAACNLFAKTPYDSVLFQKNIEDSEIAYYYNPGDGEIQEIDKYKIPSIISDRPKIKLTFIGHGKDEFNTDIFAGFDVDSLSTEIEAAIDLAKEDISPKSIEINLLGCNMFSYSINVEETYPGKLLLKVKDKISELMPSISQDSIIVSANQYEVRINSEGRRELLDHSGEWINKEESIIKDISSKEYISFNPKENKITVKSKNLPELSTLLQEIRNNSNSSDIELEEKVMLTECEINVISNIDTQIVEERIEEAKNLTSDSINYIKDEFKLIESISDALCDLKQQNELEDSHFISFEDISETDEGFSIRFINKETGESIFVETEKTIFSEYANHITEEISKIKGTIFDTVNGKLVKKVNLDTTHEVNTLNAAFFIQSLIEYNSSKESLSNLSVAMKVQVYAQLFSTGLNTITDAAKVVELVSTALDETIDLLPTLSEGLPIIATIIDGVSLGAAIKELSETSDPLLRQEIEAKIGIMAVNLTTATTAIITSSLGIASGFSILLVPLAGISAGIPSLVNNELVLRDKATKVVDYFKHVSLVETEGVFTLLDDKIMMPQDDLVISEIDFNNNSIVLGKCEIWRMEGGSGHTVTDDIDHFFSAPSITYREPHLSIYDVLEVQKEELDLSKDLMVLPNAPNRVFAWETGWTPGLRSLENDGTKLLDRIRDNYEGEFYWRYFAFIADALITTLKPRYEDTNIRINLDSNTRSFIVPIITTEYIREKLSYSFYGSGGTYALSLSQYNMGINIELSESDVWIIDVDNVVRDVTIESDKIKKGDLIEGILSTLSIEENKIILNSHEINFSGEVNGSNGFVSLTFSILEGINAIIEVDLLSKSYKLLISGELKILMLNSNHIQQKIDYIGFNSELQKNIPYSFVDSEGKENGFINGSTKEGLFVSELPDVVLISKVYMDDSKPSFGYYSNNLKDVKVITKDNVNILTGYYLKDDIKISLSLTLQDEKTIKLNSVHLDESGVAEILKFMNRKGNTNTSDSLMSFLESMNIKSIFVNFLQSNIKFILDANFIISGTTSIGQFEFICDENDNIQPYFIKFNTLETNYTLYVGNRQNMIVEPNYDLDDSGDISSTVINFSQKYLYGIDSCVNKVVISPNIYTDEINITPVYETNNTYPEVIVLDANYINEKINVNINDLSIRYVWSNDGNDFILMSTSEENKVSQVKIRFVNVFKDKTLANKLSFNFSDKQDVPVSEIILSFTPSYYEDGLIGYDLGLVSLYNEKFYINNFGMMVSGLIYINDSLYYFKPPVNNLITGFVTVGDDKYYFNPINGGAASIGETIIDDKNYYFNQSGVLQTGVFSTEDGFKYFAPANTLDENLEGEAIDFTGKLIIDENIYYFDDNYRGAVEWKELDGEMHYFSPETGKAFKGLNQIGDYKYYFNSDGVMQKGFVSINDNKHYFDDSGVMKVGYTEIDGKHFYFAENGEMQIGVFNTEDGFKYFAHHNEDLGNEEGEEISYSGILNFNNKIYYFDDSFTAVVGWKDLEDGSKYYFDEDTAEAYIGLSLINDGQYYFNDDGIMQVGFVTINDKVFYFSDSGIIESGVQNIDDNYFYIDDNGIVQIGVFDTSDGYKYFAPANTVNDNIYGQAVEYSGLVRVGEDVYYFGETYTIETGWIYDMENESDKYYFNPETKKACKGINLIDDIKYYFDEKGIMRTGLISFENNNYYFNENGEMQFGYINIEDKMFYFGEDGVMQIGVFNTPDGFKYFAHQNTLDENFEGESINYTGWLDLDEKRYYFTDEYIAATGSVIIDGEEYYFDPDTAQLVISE
Each line names hits and unclear results; the compound was inactive in the other large screens. The list is not random: actives were taken first. Their share in the collection is about 0.58%.

CN(C(=O)c1cccc(COc2ccc(Cl)cc2Cl)c1)c1ccccc1	Yp Topo-I inh 51 (no result: TcdB GH inh)
Cc1ccc(NS(=O)(=O)c2ccc(C)c(NC(=S)NCCN3CCOCC3)c2)c(C)c1	TcdB GH inh 16
CC(=O)N1[C@H](CO)[C@H](c2ccccc2)C12CN(C(=O)Cc1ccccc1)C2	none (no result: Yp Topo-I inh, BioA inh, BH1578 lux ind, FadD28 binding)
COc1ccc(NC(=O)C2CC(=O)N(c3ccccc3F)C2)cc1S(=O)(=O)N1CCCCC1 (stereo not given)	TcdB GH inh 13
O=C1c2cc(Br)ccc2N(Cc2ccc(Br)cc2)S(=O)(=O)C1c1cc(Cl)c(Cl)cc1[N+](=O)[O-] (stereo not given)	FadD28 binding 29.9
CCc1cccc2c(C(=O)COC(=O)/C=C/c3ccc(O)c(OC)c3)c[nH]c12	FadD28 binding 35 (no result: TcdB GH inh)
Cc1cc(O)c2c(c1)C(=O)c1cc(O)cc(O)c1C2=O	none
O=C(C1CCC1)N1CC[C@@H]2[C@@H](CO)Nc3ccc(Br)cc3[C@@H]21	none (no result: Yp Topo-I inh, BioA inh, BH1578 lux ind, FadD28 binding)
CC(=O)c1ccc(NC(=O)CN2CCN(CC(=O)Nc3ccc(C(C)=O)cc3)CC2)cc1	none
O=C(COc1cccc(C(F)(F)F)c1)N1CCN(c2ccc(O)cc2)CC1	TcdB GH inh 15.8
CN=c1scc(-c2ccc([N+](=O)[O-])cc2)n1/N=C/c1ccco1	none
CCOc1cc(/C=N/Nc2ccc(S(=O)(=O)Nc3ccccc3C(=O)O)cc2[N+](=O)[O-])cc(Cl)c1O	FadD28 binding 25.1
CN=c1scc(-c2ccc(F)cc2)n1/N=C/c1ccc(O)c(O)c1	FadD28 binding 37.1 (no result: BioA inh)
O=c1c(O)c(-c2cc(O)c(O)c(O)c2)oc2cc(O)cc(O)c12	FadD28 binding 13.5
O=C(c1ccc(NS(=O)(=O)c2ccc(F)cc2)cc1)N1CCN(c2ccccc2O)CC1	none
COc1ccc2c3c(n(C)c2c1)[C@@H](CO)N(CC1CC1)CC31CN(C(=O)c2ccccc2)C1	none (no result: Yp Topo-I inh, BioA inh, BH1578 lux ind, FadD28 binding)
CC(Sc1nccn1C)C(=O)c1c(N)n(C)c(=O)n(C)c1=O (stereo not given)	TcdB GH inh 24
COc1ccccc1CNC(=O)C[C@H]1CC[C@@H]2[C@H](COc3ccc(NC(=O)Nc4ccc(F)c(F)c4)cc3C(=O)N2C)O1	none (no result: Yp Topo-I inh, BH1578 lux ind, FadD28 binding, TcdB GH inh)
COc1ccc(-c2ccc3c(c2)[C@@H]2[C@@H](CCN2C(=O)CN2CCOCC2)[C@H](CO)N3)cc1	TcdB GH inh 12 (no result: Yp Topo-I inh, BH1578 lux ind, FadD28 binding)
CCNC(=O)[C@@H]1[C@@H](CO)[C@@H]2Cn3c(ccc(-c4ccccc4)c3=O)[C@@H]2N1CC	none (no result: Yp Topo-I inh, BH1578 lux ind, FadD28 binding)
O=C(Nc1ccn(CCCNCc2ccccc2)c(=O)n1)OCc1ccccc1	none
COc1cc(C=NNc2ccc(S(=O)(=O)Nc3ccccc3C(=O)O)cc2[N+](=O)[O-])ccc1O	FadD28 binding 49.7
C/C(Cl)=C\Cn1c(O)c(N=O)c2ccccc21	BH1578 lux ind active, FadD28 binding inconclusive (no result: BioA inh)
COc1ccc(NC(=O)CN(C)C(=O)/C=C/c2ccc(S(=O)(=O)N3CCCCCC3)cc2)cc1	Yp Topo-I inh 76.7
O=C(C[C@H]1CC[C@H](NC(=O)C2CCOCC2)[C@H](CO)O1)Nc1ccccc1	none (no result: Yp Topo-I inh, BioA inh, BH1578 lux ind, FadD28 binding)
COc1cc2cc3c(N)c(C(=O)Nc4sc(C)c(C)c4C#N)sc3nc2cc1OC	FadD28 binding 11 (no result: TcdB GH inh)
CCN1CCN(c2ccc([N+](=O)[O-])cc2C=C2C(=O)NC(=O)NC2=O)CC1	none
CO[C@@H]1CN(C)C(=O)c2ccc(NS(=O)(=O)CC(F)(F)F)cc2OC[C@@H](C)N(C(=O)c2ccc3c(c2)OCO3)C[C@H]1C	none (no result: Yp Topo-I inh, BH1578 lux ind, FadD28 binding)
NC1=NC[C@H](Cc2ccc(O)cc2)N1CCc1cc(C(F)(F)F)cc(C(F)(F)F)c1	TcdB GH inh 10.7
CC(=O)Nc1cccc2c1C(=O)N(c1ccc(C)cc1)C2=O	BH1578 lux ind 17 (no result: TcdB GH inh)
COc1ccccc1/C=C/C(=O)OCC(=O)NCc1ccco1	none (no result: TcdB GH inh)
O=C(NC(Cc1ccccc1)C(=O)O)C1CCN(S(=O)(=O)c2ccccc2C(F)(F)F)CC1 (stereo not given)	FadD28 binding 11
Cc1cccc(NC(=O)CN2C(=O)S/C(=C\c3ccc(O)c([N+](=O)[O-])c3)C2=O)c1	FadD28 binding 85 (no result: BioA inh)
COc1ccc(-c2ccc3c(c2)[C@H]2[C@H](CCN2C(=O)CN2CCOCC2)[C@H](CO)N3)cc1	none (no result: Yp Topo-I inh, BH1578 lux ind, FadD28 binding)
COCCNC(=O)C[C@H]1C=C[C@H](NC(=O)NC2CCCC2)[C@H](CO)O1	none (no result: Yp Topo-I inh, BH1578 lux ind, FadD28 binding)
c1ccc(OCCSc2nnc3sc4ccccc4n23)cc1	TcdB GH inh 12.2
CCc1cccc2c(C(=O)CN3C(=O)NC4(CCc5ccccc54)C3=O)c[nH]c12 (stereo not given)	FadD28 binding 33
CCC(C(=O)NC1CCCCC1)n1c(SCc2ccccc2F)nc2ccncc21 (stereo not given)	FadD28 binding 9.3
Oc1ccc(-c2nc3cnccn3c2Nc2ccc3c(c2)OCCO3)cc1	TcdB GH inh 20
O=C1CS(=O)(=O)N(Cc2cccc(F)c2)c2ccc(Br)cc21	none
Cc1cc(C)c(NC(=O)COC(=O)c2cccc3c2C(=O)c2ccccc2C3=O)c(C)c1	none (no result: BioA inh, TcdB GH inh)
Cc1nc2ccccc2c(=O)n1NC(=O)c1ccc(Cl)c(Cl)c1	BH1578 lux ind 327.8
O=C(CN1C(=O)NC2(CCCc3ccccc32)C1=O)NCc1cccs1 (stereo not given)	TcdB GH inh 15
O=C(O)c1ccccc1NS(=O)(=O)c1ccc(NNC(=S)Nc2ccc(OC(F)F)cc2)c([N+](=O)[O-])c1	FadD28 binding 55.4 (no result: BioA inh)
O=C(NCC1CCCO1)c1sc(=S)n2c1[nH]c(=O)c1ccc(C(=O)N3CCCCC3)cc12 (stereo not given)	FadD28 binding 10.0 (no result: TcdB GH inh)
Cc1ccc(-c2cc(-c3nnc(SCC(=O)NCC(C)C)n3N)c3ccccc3n2)cc1	none (no result: TcdB GH inh)
NC1=NC[C@@H](CC2CCCCC2)N1CCc1cc(C(F)(F)F)cc(C(F)(F)F)c1	none (no result: TcdB GH inh)
COc1ccc(C(=O)Nc2ccc3c(c2)OC[C@@H](C)NC[C@H](C)[C@@H](OC)CN(C)C3=O)cc1	none (no result: Yp Topo-I inh, BH1578 lux ind, FadD28 binding)
COC(=O)/C=C/C(=O)Nc1cccnc1	none (no result: TcdB GH inh)
C[C@@H]1CCCCO[C@@H](CN(C)Cc2ccc3c(c2)OCO3)[C@H](C)CN([C@H](C)CO)C(=O)c2cc(NC(=O)CCC(F)(F)F)ccc2O1	none (no result: Yp Topo-I inh, BH1578 lux ind, FadD28 binding)
COc1ccc(Cl)cc1NC(=O)Cn1c(NCCO)nc2ccccc21	TcdB GH inh 27
COc1ccc(-c2ccc3n(c2=O)C[C@@H]2[C@@H](CO)[C@H](C(=O)N4CCCCC4)[C@H]3N2C)cc1	none (no result: Yp Topo-I inh, BH1578 lux ind, FadD28 binding)
C[C@@H]1CN([C@@H](C)CO)C(=O)c2cc(NS(=O)(=O)c3ccccc3)ccc2O[C@@H](C)CCCCO[C@H]1CN(C)C(=O)Nc1cccc2ccccc12	none (no result: Yp Topo-I inh, BH1578 lux ind, FadD28 binding)
CC1=C/C(=C(/c2cc(C)c(O)c(Br)c2)c2ccccc2S(=O)(=O)O)C=C(Br)C1=O	Yp Topo-I inh 60 (no result: BioA inh)
COc1ccccc1NS(=O)(=O)c1cccc(NC(=S)NCCN2CCOCC2)c1	none (no result: BioA inh)
CNC(=O)C[C@H]1CC[C@H]2[C@H](COc3ccc(NC(=O)Nc4ccc(Cl)cc4)cc3C(=O)N2C)O1	none (no result: Yp Topo-I inh, BH1578 lux ind, FadD28 binding)
CC1=NN(c2ccccc2)C(=O)C1=Cc1ccccc1	none
O=C1/C(=C\c2cc([N+](=O)[O-])ccc2O)SC(=S)N1Cc1ccc(Cl)cc1	FadD28 binding 8.6
CCc1cccc2c(C(=O)CN3C(=O)NC(C)(c4cccc5ccccc45)C3=O)c[nH]c12 (stereo not given)	FadD28 binding 19 (no result: BioA inh)
